Screening results from PubChem.
The sample as a whole holds a higher share of hits than the screen did.
Dicer processing: inhibitors of human Dicer processing of pre-microRNA. Q9UPY3. AID 1347074. actives 6% (n = 47,000). cat-ELCCA pre-miR-21 Dicer processing, chemiluminescence; stronger effect = higher value. z-score at 25 µM; in the data active means z-score above about 3, passing the limit was not always enough;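 further: plate controls were vehicle for no effect and no enzyme for full effect; higher signal means more uncleaved substrate so more Dicer inhibition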
The depositor's hits bear a star; ! = a repeat was not active.

SMILES	Dicer processing
CC1(C)C=Cc2cc(/C(N)=N/OC(=O)Nc3cccc(C(F)(F)F)c3)ccc2O1	0.39
Cn1nc(-c2ccccc2)cc1NC(=O)Nc1ccc(C(C)(C)C)cc1	1
CSc1sc(C(N)=O)c2c1-c1oncc1CC2	-1.1
Cc1nnc(N2C(=O)C(O)=C(C(=O)c3ccco3)C2c2ccccc2)s1 (configuration not stated)	1.2
Cc1cc(=O)n2[nH]c(-c3cccs3)cc2n1	-0.3
CCOc1cccc(C(c2c[nH]c3ccccc23)c2c[nH]c3ccccc23)c1O	6.4*
CC(C)Cn1c(=O)oc2ccccc21	-0.3
FC(F)(F)c1cc(-c2ccccc2)nc2ncnn12	-0.01
CN(C)c1ccc(NC2CC(=O)N(c3ccc(F)cc3)C2=O)cc1 (configuration not stated)	-1.6
CC(C)(C)NC(=O)c1cnn2c1NC(c1ccc(F)cc1)CC2C(F)(F)F (configuration not stated)	1.6
COC(=O)c1sc(SC)c2c1CC(C)(C)C/C2=N\OC(=O)c1ccc(Cl)cc1	3.3*
Cc1ccc(S(=O)(=O)NCc2cccnc2)c(C)c1	1.2
COc1ccc(OCC(O)Cn2c(C)[n+](C)c3ccccc32)cc1 (configuration not stated)	3.8*
CCCCOC(=O)Nc1nnc(C)s1	-0.67
S=C(NCCc1ccccc1)N/N=C/c1c(-c2ccc(Cl)cc2)[nH]c2ccccc12	3.7*
COc1cccc(Nc2nc(C)c([N+](=O)[O-])c(Nc3cccc(OC)c3)n2)c1	0.32
Cc1cccc(C(=O)N(Cc2ccccc2)C(C)C)c1C	-1.2
CC(C)c1ccc(Nc2nnns2)cc1	6.8*
CSc1sc(C(=O)NCc2cccs2)c(-c2ccc(Cl)cc2)c1C#N	-2.7
C=CCN1C(C(=O)c2ccccc2)=C(OC(C)=O)c2ccccc2S1(=O)=O	-0.22
Cn1c(SCc2cccc(-c3noc(-c4ccc(Cl)cc4)n3)c2)nnc1C(F)(F)F	-1.6
S=C(Nc1ccc2[nH]ccc2c1)Nc1ccccc1N1CCOCC1	4.6*
O=C1CC(c2cccc(Cl)c2)Cc2c1cnc1[nH]n(-c3ccccc3)c(=O)c21 (configuration not stated)	0.44
CC1CC(=O)c2cc(Cl)ccc2S1 (configuration not stated)	0.93
N#Cc1c(Cl)cccc1Oc1ccc(S(=O)(=O)Nc2ccccc2C(=O)NCC2CC2)cc1	0.88
SMILES	Dicer processing
Cc1ccnc(NS(=O)(=O)c2ccc(Br)cc2)c1	2.6
CCCC(CCC)C(C(=O)O)C(=O)OCC (configuration not stated)	0.76
CSc1sc(C(=O)O)c2c1C(=O)CC(C)(C)C2	0.03
CN1c2ccccc2C(=O)/C(=C\Nc2ccccn2)S1(=O)=O	-0.29
Cc1ccc(C)c(S(=O)(=O)Nc2ccc3oc(C)c(C(=O)O)c3c2)c1	-0.8
COc1ccc(C2C(C(=O)OC3CCCCC3)=C(C)NC3=C2C(=O)CC(C)(C)C3)cc1O (configuration not stated)	0.85
COc1ccccc1NC(=O)CSCc1cnc(C)c(O)c1CO	-0.38
CN(C)c1ccc(NC(=O)c2cccs2)cc1	3.2*
CC(=O)Oc1ccccc1/C(=C/C=C(c1ccccc1)c1ccccc1)N1CCOCC1	4.3*
Cn1c(SCC(=O)c2ccc(Cl)cc2)nnc1SCC(=O)c1ccc(Cl)cc1	-0.58
CC(=O)N1Cc2ccccc2S12OC(=O)c1ccccc12 (configuration not stated)	-0.84
c1ccc(-c2nc3ccc(Oc4ccc5nc(-c6ccccn6)[nH]c5c4)cc3[nH]2)nc1	-2.3
O=C1/C(=C\c2cc(-c3ccccc3)c(C(F)(F)F)s2)CSc2ccc(Cl)cc21	0.83
COc1ccccc1N1CCN(c2nnc(C)c3ccccc23)CC1	-0.71
CCc1sc(C(C)(C)C)cc1NC(=O)c1ccccc1	-1.2
O=C(Nc1nnc(CCSc2ccc3ccccc3c2)s1)c1ccco1	1
Cc1cc(=O)oc2cc(OS(=O)(=O)c3cc(C(F)(F)F)cc(C(F)(F)F)c3)c(Cl)cc12	4.2*
CNC(=O)n1nccc1-c1sc2ccccc2c1C	-3.8
COc1cc2ccccc2cc1C(=O)Nc1nc2ccccc2s1	-0.01
COc1cc(OC)c2nc(C)c3c(c2c1)N(c1cccc(C(F)(F)F)c1)CC3	-1
CC1=C(C(=O)Nc2cc(C)ccn2)C(c2ccc(F)cc2)C2=C(CC(C)(C)CC2=O)N1 (configuration not stated)	1.8
Nc1ccc(Sc2ccccc2)nc1Sc1ccccc1	-4.7
COc1ccc(N2C(=O)CC(Nc3ccc(N4CCCCC4)cc3)C2=O)cc1 (configuration not stated)	-0.3
COc1ccc(-c2nc(Nc3nc4ccccc4o3)ncc2C#N)cc1	1.9
N#CC(C#N)=NNc1cc(-c2ccccc2)[nH]n1	-1.7
SMILES	Dicer processing
CCc1nc(SCC(=O)c2ccc(O)c(O)c2)n[nH]1	0.01
Cc1ccc(NS(=O)(=O)c2ccc(Cl)cc2)c([N+](=O)[O-])c1	-0.45
Cc1cc2oc3c(c(=O)c2cc1C)C(c1cccc(O)c1)N(c1ccccn1)C3=O (configuration not stated)	0.62
COc1ccc(/C=C2/N=C(c3ccccc3)OC2=O)cc1OCc1ccccc1	-0.86
COc1ccc(C2=NN(C(=O)CCC(=O)O)C(c3ccc(Cl)cc3)C2)cc1OC (configuration not stated)	5.1
Cc1cc2c(cc1C)NC(=O)c1ccccc1C(c1ccccc1)=N2	3.1*
Cn1c(SCC(=O)Nc2ccccc2)nnc1SCC(=O)Nc1ccccc1	-0.03
CC(=O)N1N=C(c2c(-c3ccccc3)c3cc(Cl)ccc3[nH]c2=O)CC1c1ccco1 (configuration not stated)	2.2
C#CCN1C(=O)C(=O)c2cc(Br)ccc21	4.3*
COc1ccc(CCNC(=O)c2nc3ccccc3c(=O)n2NC(=O)Nc2c(Cl)cccc2Cl)cc1OC	0.02
CCOC(=O)c1oc2cc(O)ccc2c(=O)c1-c1ccc2c(c1)OCCO2	2.6
Cc1ccc(OCC(=O)NNC(=S)NC(C)c2ccccc2)c2c1CCC2 (configuration not stated)	-1.6
O=C1OC(c2ccccc2)=N/C1=C/c1ccc(OCc2ccccc2)cc1	-0.16
O=C(O)c1ccc2nc(-c3ccccc3)sc2c1	3.8*
CC(C)(C)c1cc2nc(C(F)(F)F)cc(Oc3ccc(Cl)cc3)n2n1	-0.68
NC(=S)N/N=C\Cc1nnnn1-c1ccccc1	-0.56
CC1=C(C(=O)OCC(C)C)C(c2ccc(N(C)C)cc2)C2=C(CC(c3ccccc3)CC2=O)N1 (configuration not stated)	3.6*
O=c1[nH]nc(SCc2cccc3ccccc23)c(=O)[nH]1	-0.12
CN(C)S(=O)(=O)N(CC(=O)NCCC1=CCCCC1)c1ccccc1	-1.9
O=C(Nc1ccc(Cl)cc1Cl)c1cccnc1Sc1cccc(C(F)(F)F)c1	-0.5
CC(C)c1ccc(C(=O)CC2(O)C(=O)N(CC(N)=O)c3ccccc32)cc1 (configuration not stated)	1.9
O=c1oc(-c2ccc(Cl)cc2Cl)nc2ccc(I)cc12	0.98
Cc1c(Cc2ccccc2)c(-n2ccnc2C)n2c(nc3ccccc32)c1C#N	2.2
Cc1ccc(C)c(COc2ccc(C)nc2NC(=O)c2ccc(F)cc2)c1	3.8*
Clc1cccc(Sc2ccc(-c3ccccn3)s2)c1	-0.72
CCOCCOC(=O)C1=C(C)NC2=C(C(=O)CC(c3cccs3)C2)C1c1cccc(O)c1 (configuration not stated)	3.4*
O=C(Nc1cnc2ccccc2c1)c1ccncc1	3.1*
CCOC(=O)c1cnn(-c2ccccc2)c1NC(=O)Nc1cccc(Cl)c1	-0.56
Cc1ccc(C(C)C)c(OCCCN2C(=O)C(=O)c3cccc(C)c32)c1	0.44
